Laboratory results from the antibiotic and cytotoxicity screens of Wong et al. (2023).
In all, about 39,000 compounds went through this assay and about 3,300 (8.5%) were called active. This is one part of a sample in which actives are shown more often than they occur.

Each compound was assayed on HepG2 (assay: cytotoxicity call (relative viability < 0.9)). Settings: 10 µM.

Q: How did the cytotoxicity call turn out when `C[C@H](CO)N1C[C@H](C)[C@@H](CN(C)C(=O)Nc2ccccc2C(F)(F)F)OCc2cnnn2CCCC1=O` was run?
A: inactive

Q: `O=C1NCCC[C@@H]1C(=O)N1CCCCC1` was tested. Which cytotoxicity call did it give?
A: inactive

Q: `CC(=O)N1[C@@H]2Cn3c(ccc(-c4ccccc4)c3=O)[C@H]1[C@@H](C(=O)NCCCN1CCOCC1)[C@@H]2CO` was tested. Which cytotoxicity call did it give?
A: inactive

Q: Which cytotoxicity call does the source give for `COc1ccc(S(=O)(=O)Nc2cccc3c2O[C@H](CN(C)S(=O)(=O)c2ccc(C)cc2)[C@H](C)CN([C@@H](C)CO)C3=O)cc1` here?
A: inactive

Q: How did the cytotoxicity call turn out when `C[C@@H]1CN([C@H](C)CO)C(=O)Cc2cc(NS(=O)(=O)c3ccc(F)cc3)ccc2O[C@H]1CN(C)Cc1ccncc1` was run?
A: inactive

Q: With `OCc1cncnc1` as the compound, how does the cytotoxicity call read?
A: inactive

Q: Which cytotoxicity call does the source give for `COC(=O)[C@@H](Cc1ccccc1)N[C@H](/C=C/C1CC1)[C@@H](O)CCn1cc(-c2cccc(/C=C/C(=O)NO)c2)nn1` here?
A: inactive

Q: With `C[C@@H]1CN([C@@H](C)CO)C(=O)c2cc(NS(=O)(=O)c3ccccc3)ccc2O[C@@H](C)CCCCO[C@H]1CN(C)C(=O)Nc1ccc(C(F)(F)F)cc1` as the compound, how does the cytotoxicity call read?
A: inactive

Q: For `COc1ccc(S(=O)(=O)Nc2ccc3c(c2)CC(=O)N([C@@H](C)CO)C[C@@H](C)[C@@H](CN(C)Cc2ccc(Oc4ccccc4)cc2)O3)cc1`, which cytotoxicity call is on record?
A: inactive

Q: With `COc1ccc(NC(=O)Nc2ccc3c(c2)[C@@H]2C[C@H](CC(=O)NCc4ccccn4)O[C@H](CO)[C@@H]2O3)cc1` as the compound, how does the cytotoxicity call read?
A: inactive

Q: With `COc1ccc([C@@H]2CC=CC[C@H](C)Oc3ccccc3C(=O)N(C)[C@@H](Cc3ccccc3)C(=O)N2)c(OC)c1` as the compound, how does the cytotoxicity call read?
A: inactive

Q: For `COc1ccc(NC(=O)Nc2ccc3c(c2)C(=O)N([C@@H](C)CO)C[C@@H](C)[C@H](CN(C)S(=O)(=O)c2ccccc2)OCCCC[C@@H](C)O3)cc1`, which cytotoxicity call is on record?
A: inactive

Q: How did the cytotoxicity call turn out when `O=C(Cc1ccncc1)Nc1ccc2c(c1)[C@H]1C[C@H](CC(=O)N3CCc4ccccc4C3)O[C@@H](CO)[C@H]1O2` was run?
A: inactive

Q: With `O=C(CCCCCCC(=O)Nc1ccccc1)NO` as the compound, how does the cytotoxicity call read?
A: active

Q: For `NC(=O)c1ccc[n+](CC(=O)N2CCCCC2)c1`, which cytotoxicity call is on record?
A: inactive

Q: For `Cc1ccc(S(=O)(=O)N(C)C[C@H]2OCCCC[C@@H](C)Oc3ccc(NC(=O)Nc4ccc(C(F)(F)F)cc4)cc3C(=O)N([C@H](C)CO)C[C@@H]2C)cc1`, which cytotoxicity call is on record?
A: inactive
